# USP2a inh = blocks human ubiquitin-specific protease USP2a | USP2 core, Ub-CHOP2 coupled fluorogenic reporter, 485/531 | Potency, µM (top dose mostly 38.3 µM), for the others: at the highest dose activity change, negative = inhibition, most hits filed as inhibitors | actives 0.01% (n = 330,000);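 note: plate controls were DMSO wells for no effect and full inhibition by NEM control for full effect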
#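 Deubiquitinase activity read as fluorescence (485/531 nm) after Ub-CHOP2 cleavage activates the enterokinase reporter on its substrate; USP2 core 10nM, Ub-CHOP2 and substrate 25nM each, 30min compound preincubation then 60min RT; data normalized to NEM, curves fitted.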
# MmCpn inh = blocks the Methanococcus maripaludis chaperonin Mm-Cpn. actives 0.031% (n = 330,000). Potency, µM (doses to about 76.9 µM), inactives show at the top dose activity, negative = inhibition, usual class: inhibitors. purified Mm-Cpn ATPase, ADP Transcreener TR-FRET; note: % is set by controls: 0 for no effect and ±100 for the full control effect; nearly all actives have a fitted effect of over 80% in size
#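 Purified archaeal chaperonin (25 nM final) was preincubated with compound for 10 min at 37°C, then ATP (10 uM final) was added for 30 min at 37°C in Tris pH 7.4/KCl/MgCl2/DTT buffer. ADP was quantified by HTRF Transcreener TR-FRET.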
# Eya2 phos inh = Eya2 (human) phosphatase inhibition; Potency, µM (series often up to 76.9 µM), without a hit: top-dose activity, negative = inhibition, usual class: inhibitors; recombinant Eya2, OMFP fluorescence dephosphorylation (OMFP is methylfluorescein phosphate); actives 0.006% (n = 330,000); AID 488837; note: % is set by controls: 0 for no effect and ±100 for the full control effect
# Target sequence (O00167 whole entry, looked up): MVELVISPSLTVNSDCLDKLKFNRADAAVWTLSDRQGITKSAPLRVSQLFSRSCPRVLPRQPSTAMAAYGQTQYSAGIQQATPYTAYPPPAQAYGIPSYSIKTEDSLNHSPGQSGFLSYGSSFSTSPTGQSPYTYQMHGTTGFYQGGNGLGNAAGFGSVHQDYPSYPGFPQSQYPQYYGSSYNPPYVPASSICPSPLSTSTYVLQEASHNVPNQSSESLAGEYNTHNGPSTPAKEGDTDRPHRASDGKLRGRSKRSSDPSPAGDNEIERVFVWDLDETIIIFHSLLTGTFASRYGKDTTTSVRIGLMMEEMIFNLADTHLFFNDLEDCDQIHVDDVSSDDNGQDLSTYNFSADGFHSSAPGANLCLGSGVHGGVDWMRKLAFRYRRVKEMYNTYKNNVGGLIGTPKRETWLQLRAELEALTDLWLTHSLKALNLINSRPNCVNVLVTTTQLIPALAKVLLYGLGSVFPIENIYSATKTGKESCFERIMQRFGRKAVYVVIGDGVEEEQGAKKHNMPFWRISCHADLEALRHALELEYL
#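 Eya2 (0.2 uM) preincubated 10 min at ambient with compound, then OMFP substrate added at 50 uM; 10 min reaction in 50 mM HEPES pH 7.5, 50 mM NaCl, 5 uM MgCl2, 0.05% BSA, 1 mM DTT. Fluorescence read at Ex 485/Em 525 nm.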
# p53 reactivation = mutant p53 re-activation in reporter cells; H1299 p53-A138V BP100-luciferase reporter, luminescence, 24 h; actives 0.063% (n = 320,000); Potency, µM (top dose mostly 92.2 µM), inactives show at the highest dose activity change, positive = activation, most hits filed as activators; note: % of control where 0% means no effect; nearly all actives have a fitted effect of over 45% in size
#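 p53-null H1299 cells stably carrying temperature-sensitive p53-A138V and a BP100-luciferase reporter were pinned with compounds (4-point, 1:5 series) and held 24 hrs at 37 deg C. Luminescence was read 10 min after detection reagent.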
# ClpP mod = qHTS Assay for Activators of ClpP; ATP-dependent Clp protease proteolytic subunit (Bacillus subtilis (strain 168)), P80244; purified B. subtilis ClpP, FRET peptide cleavage, 20 min; Potency, µM (doses to about 57.5 µM), inactives show at the top dose activity change, negative = active; actives 1.9% (n = 340,000); AID 651965, 2013; active = well fitted falling curve with a large enough effect; inconclusive = small, poorly fitted or top-dose-only effect; inactive = no such curve, though single readings can be large or run the other way; note: the source files actives as falling curves though it sought activators and does not explain the sign; nearly all actives have a fitted effect of over 65% in size
# Target sequence (P80244 whole entry, looked up): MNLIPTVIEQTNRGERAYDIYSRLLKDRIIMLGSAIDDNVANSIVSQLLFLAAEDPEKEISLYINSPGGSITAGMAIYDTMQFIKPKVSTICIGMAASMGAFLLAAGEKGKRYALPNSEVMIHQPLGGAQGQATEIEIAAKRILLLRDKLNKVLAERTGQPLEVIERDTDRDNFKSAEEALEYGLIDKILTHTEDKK
#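 FRET quenching reversal measured ClpP activation: 10 microg/mL B. subtilis ClpP at pH 8 with the FRET-FV decapeptide, read at 430 nm after 320 nm excitation. The 20-min minus 0-min signal was scaled between DMSO/no-enzyme wells and ADEP (5.8 microM final).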
# Integrin act MD = activates integrin-mediated alleviation for muscular dystrophy. actives 0.064% (n = 350,000). alpha7betagal myoblasts, beta-gal FDG fluorescence, 48 h. AID 624291. Potency, µM (top dose mostly 38.3 µM), without a hit: at the top dose activation, hits mostly activators;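 note: 100% = response of the positive control SU9516; nearly all actives have a fitted effect of over 60% in size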
#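 Alpha7betagal+/- myoblasts (passage 13) were plated 16-24 hr, then exposed to compounds (1:260 dilution of DMSO stock) for 48 hours at 37C. After MPER lysis, β-galactosidase reporter activity was read as FDG fluorescence (ex 480/em 540) after 30 minutes.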
# Numbers without * were called inactive; ? = inconclusive; · = no result given; [ ] = another dose, or the depositor's remark. The entries come from a sample that favours hits as a whole. Unless noted, calls come from the whole dose curve; as a rule, active = well fitted curve in the direction sought with a large enough effect; inconclusive = small, poorly fitted or top-dose-only effect, or another doubt; inactive = no such curve, though single readings can be large; an effect the other way counts as inactive or inconclusive. Potency is the fitted concentration of half-maximal effect.
SMILES,USP2a inh,MmCpn inh,Eya2 phos inh,p53 reactivation,ClpP mod,Integrin act MD
CC(C)(C)c1ccc(OCC(=O)N/N=C/c2ccc(N3CCOCC3)cc2)cc1,-2%,-1%,-4%,0%,35µM*,13%
COCc1cc(C)nc(NCCO)c1C#N,·,·,·,·,32µM*,12%
Oc1ccc(N2CCN(C(c3ccc(Cl)cc3)c3nnnn3Cc3ccc(F)cc3)CC2)cc1 (centres undefined),·,·,·,·,-2%,·
COc1ccc(OC)c(NC(=O)NNC(=O)COc2ccc(-c3ccccc3)cc2)c1,1%,1%,-14%,3%,4%,-6%
CN1C2CCC1CC(NS(=O)(=O)c1cc(Cl)c(Cl)cc1Cl)C2 (centres undefined),0%,-13%,15%,?,35µM*,-11%
COc1ccc(-c2cc(C(=O)N3CCCCCC3)c3ccccc3n2)cc1,1%,-3%,13%,2%,6.3µM*,5%
CC(C)(C)c1ccc(C(=O)NC(=O)COC(=O)c2ccc(Br)o2)cc1,4%,-21%,-1%,1%,32µM*,22%
COc1ccccc1C=CC(=O)C=Cc1ccccc1OC,·,·,·,·,28µM*,-51%
Cc1ccc(CNC(=O)c2cc3c(s2)-c2ccccc2SC3)cc1,·,·,·,·,109%,·
Cc1ccc(NC(=O)Nc2nnc(-c3ccccc3)o2)cc1,0%,?,-11%,9%,·,-20%
Cc1cccc(OC(=O)c2cc(-c3ccc4c(c3)OCCO4)on2)c1,·,·,·,·,25µM*,·
O=C(Cc1ccc(OCCc2ccccc2)cc1)NO,·,·,·,·,1%,·
Cc1ccc(OCC(=O)Nc2ccc(-c3nc4ncccc4o3)cc2)c(C)c1,-1%,1%,-6%,27%,25µM*,6%
CCOC(=O)C[n+]1cccc(Br)c1,·,·,·,·,-1%,·
COc1ccc(NC(=O)CN(C)C(=O)/C=C/c2ccc(OCc3ccccc3)cc2)cc1,-2%,3%,?,-5%,28µM*,-312%
N#Cc1nc(-c2ccc(OCc3ccccc3)cc2)oc1NCc1cccnc1,3%,0%,0%,2%,?,-40%
Cc1ccc(-c2[nH]ncc2CNCc2ccc(CN(C)C)cc2)cc1,·,·,·,·,1%,·
O=c1[nH]cnc2n[nH]nc12,·,·,·,·,-2%,·
Cc1ccccc1OCC(=O)NCC(C)NC(=O)COc1ccccc1C (centres undefined),·,·,·,·,2%,·
O=C(NC1CCC(O)CC1)c1ccc(Br)o1 (centres undefined),3%,0%,-1%,-3%,1%,2%
CCNC(=O)/C(C#N)=C/c1c(N2CCCCCC2)nc2c(C)cccn2c1=O,4%,-1%,-7%,0%,16µM*,-13%
N#CC(C(=O)NC1CCCCC1)=C1CCCCCC1,4%,0%,-17%,3%,16µM*,-7%
COc1ccc2nc(-c3ccccc3)nc(SC)c2c1,·,·,·,·,22µM*,16%
C=Cc1ccc(Cn2c(C)c(CNCCc3ccc(OCC)cc3)c(C(=O)O)c2C)cc1,·,·,·,·,0%,·
CN(C)S(=O)(=O)c1cccc(NC(=O)COC(=O)CCSc2ccc(Cl)cc2)c1,1%,0%,-8%,7%,-1%,-4%
SMILES,USP2a inh,MmCpn inh,Eya2 phos inh,p53 reactivation,ClpP mod,Integrin act MD
CN1CCc2c(sc3c2C(=O)NC(c2cn(Cc4ccccc4)c4ccccc24)N3)C1 (centres undefined),1%,-9%,-3%,-11%,16µM*,0%
CCC(=O)Nc1nnc(-c2ccncc2)s1,2%,-22%,-5%,-6%,16µM*,-4%
O=C(c1ccc(S(=O)(=O)N2CCCC2)cc1)N1CCCCC1,2%,1%,17%,-2%,1%,-31%
CCCC(=O)Nc1ccc2c(c1)C(=O)N(CCC(=O)O)C2=O,3%,-3%,-9%,-2%,28µM*,-8%[7.66 µM]
CN(C)c1ccc(CNC(=O)C2CCN(S(=O)(=O)c3cn(C)cn3)CC2)cc1,·,·,·,·,-4%,·
O=C(Nc1ccon1)C1CCN(S(=O)(=O)c2cccs2)CC1,-1%,3%,-6%,-5%,25µM*,11%
CC(C)(C)OC(=O)[C@H](Cc1ccccc1)NC(=O)c1ncn2c1c(=O)[nH]c1ccc(Br)cc12,·,·,·,·,7.9µM*,6%
COc1ccc(/C=C2\C=Cc3ccccc32)cc1OC,·,·,·,·,1%,·
COc1cc(OC)cc(-c2c(-c3cccs3)c3cc(Br)ccc3n2C)c1,2%,-30%,-3%,11%,4%,18%
CC(=O)c1cc(-c2ccccc2)n(CC(=O)N2CCN(C3CCCC3)CC2)c1C,-6%,0%,10%,12%,32µM*,-17%
Cc1c(C(=O)N2CCN(c3ncccn3)CC2)sc2nc3n(c(=O)c12)CCCC3,·,·,·,·,28µM*,-16%
CC(C)N(Cc1nccn1C)C(=O)CCc1nnc(CCCc2ccccc2)o1,-3%,0%,4%,9%,2%,2%
O=C(CC1N=C2c3ccccc3N=C(SCc3cccc(F)c3)N2C1=O)NC1CCCCC1 (centres undefined),·,·,·,·,0%,·
OC1(C(F)(F)F)CC(c2ccc3ccccc3c2)=NO1 (centres undefined),3%,-2%,-3%,35µM*,-4%,-1%
Cc1cnccn1,·,·,·,·,0%,·
Brc1ccc(-c2cnc(-c3cccs3)o2)cc1,-1%,-19%,3%,?,32µM*,11%
C[n+]1ccnc2ccccc21,·,·,·,·,-2%,·
CCn1c(SC(C)C(=O)NCc2ccco2)nnc1-c1ccccc1 (centres undefined),·,·,·,·,-2%,·
N#Cc1ccc(-c2csc(NC(=O)c3ccc(N4C(=O)CCC4=O)cc3)n2)cc1,2%,32µM*,3%,-5%,·,15%
CCc1nc(-c2cc3ccc(C)cc3[nH]c2=O)no1,1%,0%,2%,16%,14µM*,-17%
COC(=O)C1CCN(C(=O)COC(=O)c2n[nH]c3ccccc23)CC1,-1%,-2%,-2%,?,32µM*,-16%
